Assay results from PubChem BioAssay AID1851 (National Center for Advancing Translational Sciences (NCATS), 2009).
In all, about 16,000 compounds went through this assay and about 5,700 (36%) were called active. Inconclusive results (about 24%) are left out. This is one part of the list. Unmarked numbers belong to inactive results. Calls come from the whole dose curve; as a rule, active = well fitted curve in the direction sought with a large enough effect; inconclusive = small, poorly fitted or top-dose-only effect, or effect the other way; inactive = no such curve, though single readings can be large or run the other way.

What follows are compounds tested against Cytochrome P450 1A2 (Homo sapiens) (UniProt P05177) (assay: Cytochrome panel assay with activity outcomes). Conditions: recombinant CYP, pro-luciferin dealkylation, luminescence, p450-cyp1a2; series mostly up to 57.1 µM.
% is set by controls: 0 for no effect and ±100 for the full control effect.

Chain of Cytochrome P450 1A2 (Homo sapiens) (P05177 whole entry, looked up): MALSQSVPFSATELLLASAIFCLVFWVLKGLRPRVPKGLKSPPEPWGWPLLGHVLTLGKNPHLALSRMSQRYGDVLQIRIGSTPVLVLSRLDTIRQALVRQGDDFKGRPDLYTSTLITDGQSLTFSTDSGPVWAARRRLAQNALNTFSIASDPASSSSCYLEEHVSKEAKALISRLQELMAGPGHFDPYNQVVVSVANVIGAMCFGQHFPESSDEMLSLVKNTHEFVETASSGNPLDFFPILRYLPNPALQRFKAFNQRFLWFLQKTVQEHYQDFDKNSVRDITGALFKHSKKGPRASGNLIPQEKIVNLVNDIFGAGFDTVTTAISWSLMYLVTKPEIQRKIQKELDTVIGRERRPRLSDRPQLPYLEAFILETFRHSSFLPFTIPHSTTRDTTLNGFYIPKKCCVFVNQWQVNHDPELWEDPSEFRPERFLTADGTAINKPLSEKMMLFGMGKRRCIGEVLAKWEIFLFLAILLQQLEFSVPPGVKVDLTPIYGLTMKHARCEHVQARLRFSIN

SMILES	activity, negative = inhibition	AC50
N#Cc1ccccc1-c1ccc2ncnc(NC3CC3)c2c1		100 nM (active)
O=[N+]([O-])c1ccc(N2CCN(CCOc3nonc3-c3ccccc3)CC2)c(Cl)c1		inactive
C=CCSc1nc2ccccc2c(=O)n1Cc1ccco1		25.1 nM (active)
CCOC(=O)c1sc(=N)n(-c2ccc(OC)cc2)c1C		1260 nM (active)
Cn1c(=O)n2n(c1=O)[C@H]1[C@H](O)[C@H]3O[C@H]3C(=O)[C@H]1CC2	-12.9% [at 11.4 µM]	
Oc1ccccc1C(Sc1nc2ccccc2s1)Sc1nc2ccccc2s1		1260 nM (active)
O=c1cnc2cnc(Nc3ccccc3)nc2n1Cc1cccs1		1000 nM (active)
O=c1cc(CSc2nnc(-c3cccnc3)n2-c2ccccc2F)nc2sccn12		inactive
C=CCn1c(SC(C)C(=O)NCc2ccc3c(c2)OCO3)nc2scc(-c3ccccc3)c2c1=O (stereo not given)		10000 nM (active)
O=C(O)Cn1c(-c2ccccc2)nc2ccccc21		inactive
COC(=O)[C@@]1(Cc2ccc(F)cc2)[C@H]2c3cc(C(=O)N(C)C)n(CCCNc4ccc(C(F)(F)F)cc4Cl)c3C[C@H]2CN1C(=O)c1ccccc1		inactive
Cc1cccc(N2CCN(c3ccc(NC(=O)/C=C(/C(=O)O)c4ccccc4)cc3)CC2)c1		inactive
CC(C)OC(=O)c1cc2ccccc2oc1=O		447 nM (active)
CCOC(=O)c1cc(CC)sc1NC(=O)c1cc(OCC)c(OCC)c(OCC)c1		inactive
COc1cccc(-c2nccc(NCc3cccc(C)c3)n2)c1		316 nM (active)
O=c1c(-c2cc(F)cc(F)c2)nc2cnc(N3CCNCC3)nc2n1C1CC1		3160 nM (active)
CC(C)NC(=O)N1CCCC2(CCN(C(=O)c3ccco3)CC2)C1		inactive
Cc1ccc(N(C(=O)c2csnn2)C(C(=O)NC(C)(C)C)c2cccs2)cc1 (stereo not given)		inactive
CC(=O)N1CCC2(CCCN(c3ccccn3)C2)CC1		inactive
CCCC(C(=O)OCCN(CC)CC)(c1ccccc1)c1ccccc1		inactive

SMILES	activity, negative = inhibition	AC50
N#Cc1c[nH]n2c(=O)c3c(nc12)CCCC3		inactive
C/C(=N\NC(=O)Cc1ccc(Cl)cc1)c1ccccn1		4470 nM (active)
CSc1ccc2c(c1)[C@H](N1CCN(C)CC1)Cc1ccccc1S2		31600 nM (active)
Cc1cc(SCC(=O)c2cccs2)nc2c(C)cccc12		891 nM (active)
Cc1nn(-c2nc3ccccc3[nH]2)c(N)c1-c1ccc(Cl)cc1		5620 nM (active)
Cc1ccc(NCCC(=O)c2ccc(Cl)c(Cl)c2)cc1		1260 nM (active)
COc1ccccc1-c1nc(NCc2cccs2)c2ccccc2n1		631 nM (active)
CC(C)CN1CCCC2(CCN(C(=O)c3cccn3C)CC2)C1		inactive
CCN(CC)C(=O)c1cc2cc([N+](=O)[O-])ccc2s1		2000 nM (active)
Cn1c(=O)c(-c2cccc(Cl)c2)nc2cncnc21		501 nM (active)
CCCCc1n[nH]c2c1/C(=N/O)CC(c1ccccc1)C2 (stereo not given)		398 nM (active)
Cc1cccc(CNc2nc(-c3ccc4c(c3)OCO4)nc3ccccc23)c1		631 nM (active)
Cc1noc(C)c1C(=O)N1CCC2(CCN(Cc3ccncc3)CC2)CC1		inactive
O=c1oc2cc(Oc3ccc(C(F)(F)F)cc3[N+](=O)[O-])ccc2c2c1CCCC2		inactive
Cc1ccc(N2C(=O)CC(c3ccsc3)C3=C2CC(C)(C)CC3=O)cc1 (stereo not given)		inactive
CN(C(=O)COc1cccc(Br)c1)C1CCS(=O)(=O)C1 (stereo not given)		inactive
Cc1nc(NC(=O)c2ccccc2)sc1-c1csc(Nc2cccc(F)c2)n1		11200 nM (active)
Nc1ccccc1Nc1ccccc1		25100 nM (active)
COc1ccc(OC)c(NC(=O)Cn2cccc2)c1		6310 nM (active)
COc1cc(C(=O)NCCC(C)C)c([N+](=O)[O-])cc1OC		inactive

SMILES	activity, negative = inhibition	AC50
Cn1c(=O)cc(OCCCC(=O)Nc2cccnc2)c2ccccc21		2000 nM (active)
Cc1ccc2c(c1)N[C@H](c1ccc(C(=O)O)cc1)c1cccn1-2		794 nM (active)
CC1CCN(C(=O)c2ccc(COc3ccccc3Cl)o2)CC1		3160 nM (active)
O=C(O)[C@@H]1CCCNC1	-0.55% [at 25.6 µM]	
COc1ccc(N2C(=O)CCC(C(=O)O)C2c2ccc(F)cc2)cc1 (stereo not given)		inactive
CC(=O)NS(=O)(=O)c1ccc(NC(=S)NC(=O)c2ccco2)cc1		inactive
c1ccc2c(c1)-c1nc3ccccc3cc1[C@H]2N1CCOCC1		1260 nM (active)
CC(=O)c1cccc(NC(=O)CCC2CCCC2)c1		3550 nM (active)
C=C1CC[C@H](O)C/C1=C/C=C1\CCC[C@]2(C)[C@H]1CC[C@H]2[C@@H](C)/C=C\[C@@H](C)C(C)C	0.111% [at 25.6 µM]	
COc1ccccc1CNc1ncnc2ccc(-c3ccc(C(=O)N(C)C)cc3)cc12		12600 nM (active)
CCCN(CCC)C(=S)NC(=O)c1ccc(Cl)cc1Cl		447 nM (active)
O=C(c1ccco1)N1CCC2(CC1)CCN(c1ccc(-c3ccccc3)cc1)CC2		inactive
O=C(c1ccncc1)N1CCC2(CCN(Cc3ccncc3)CC2)CC1		inactive
CNc1nc(-c2ccoc2)nc2ccccc12		398 nM (active)
CCn1c(SCC(=O)N2CCN(S(=O)(=O)c3ccccc3)CC2)nnc1-c1cccs1		inactive
CS(=O)(=O)N1CCC2(CCCN(c3ccncc3)C2)CC1		inactive
Cc1ccc(S(=O)(=O)NCCSc2nnnn2C)cc1		inactive
O=C1c2ccccc2C(=O)N1CC1c2ccccc2CCN1S(=O)(=O)c1ccccc1 (stereo not given)		inactive
COCCOC(=O)C1=C(C)NC(=O)N(C(C)=O)C1c1ccc(Cl)cc1 (stereo not given)		inactive
Cc1cc(N2CCN(C)CC2)n2nc(-c3ccc(Cl)cc3)nc2n1	-14.3% [at 11.4 µM]	
